Results as given in a collection of fitness landscapes (doi:10.1126/science.1257360).
Whole data set: some 140,000 sequences, median “enrichment ratio after two sorts for PhoP signalling” near 0, cut for the highest 2% near 11. Many of the other results were omitted from the sample, so the highest values are more common in it than they were.

B1: PhoQ; a variant is named by its letters at X, in order, P23837 (parent)
chain: MKKLLRLFFPLSLRVRFLLATAAVVLVLSLAYGMVALIGYSVSFDKTTFRLLRGESNLFYTLAKWENNKLHVELPENIDKQSPTMTLIYDENGQLLWAQRDVPWLMKMIQPDWLKSNGFHEIEADVNDTSLLLSGDHSIQQQLQEVREDDDDAEMTHSVAVNVYPATSRMPKLTIVVVDTIPVELKSSYMVWSWFIYVLSANLLLVIPLLWVAAWWSLRPIEALAKEVRELEEHNRELLNPATTRELTSLVRNLNRLLKSERERYDKYRTTLTDLTHSLKTPLXXLQXXLRSLRSEKMSVSDAEPVMLEQISRISQQIGYYLHRASMRGGTLLSRELHPVAPLLDNLTSALNKVYQRKGVNISLDISPEISFVGEQNDFVEVMGNVLDNACKYCLEFVEISARQTDEHLYIVVEDDGPGIPLSKREVIFDRGQRVDTLRPGQGVGLAVAREITEQYEGKIVAGESMLGGARMEVIFGRQHSAPKDE

Variants of: B1
Assay: enrichment ratio after two sorts for PhoP signalling (ratio (wild type AVST 3.29)); higher = more functional
Conditions: with PhoP (E. coli)

Variant	enrichment ratio
DFEW	≤ 0.25
DSVD	≤ 0.25
KHWM	≤ 0.25
VFFE	≤ 0.25
QDVC	≤ 0.25
AYPL	≤ 0.25
CSYH	≤ 0.25
FHNW	≤ 0.25
IIGT	≤ 0.25
SECP	≤ 0.25
SEAI	7.14
SECI	28.3
NECL	≤ 0.25
SECA	19.7
SECL	18.7
SECK	≤ 0.25
SEGD	1.88
SEDH	≤ 0.25
SEEL	≤ 0.25
SECS	20.4
SEYD	≤ 0.25
FMWQ	≤ 0.25
KFFK	≤ 0.25
EHGM	≤ 0.25
IQWT	≤ 0.25
KMGN	≤ 0.25

Variant	enrichment ratio
YTDA	≤ 0.25
VCDM	≤ 0.25
EGPQ	≤ 0.25
LCVP	≤ 0.25
QECG	23
FEGG	≤ 0.25
SECE	15.4
FECG	30.4
IWCG	≤ 0.25
SRCQ	1.15
MECG	9.16
SECQ	11.4
MECQ	≤ 0.25
SENE	≤ 0.25
STCG	9.46
SENW	≤ 0.25
DDMI	≤ 0.25
WKTT	≤ 0.25
EERG	≤ 0.25
WYHV	≤ 0.25
FLNY	≤ 0.25
SECV	24.5
FECA	≤ 0.25
FECS	19.8
SLCG	6.01
SEYV	5.27

Variant	enrichment ratio
FECI	3.72
SECG	13.7
SRCG	≤ 0.25
SRCV	5.55
MMWP	≤ 0.25
LWRR	≤ 0.25
YSRA	≤ 0.25
QHHS	≤ 0.25
DQIV	≤ 0.25
MNST	≤ 0.25
GEST	16.9
TNST	12.6
GIST	8.78
GNST	15.1
MEST	5.63
LNST	≤ 0.25
GVST	≤ 0.25
GESK	≤ 0.25
ARCL	4.81
GDEI	≤ 0.25
EMQY	≤ 0.25
PNEV	≤ 0.25
IGRG	≤ 0.25
IFWY	≤ 0.25
SWHL	0.549
HMCK	≤ 0.25

Variant	enrichment ratio
TTSF	13.7
TTWG	12.2
CKMF	38.2
YTSF	≤ 0.25
CKFF	≤ 0.25
STWG	≤ 0.25
YTDF	≤ 0.25
CKAF	≤ 0.25
TTDF	16.9
KQSF	≤ 0.25
CTDF	≤ 0.25
YTWG	≤ 0.25
HDWN	≤ 0.25
LGQF	≤ 0.25
TLMP	≤ 0.25
DGEM	≤ 0.25
EYIG	≤ 0.25
LWNR	≤ 0.25
GEFD	≤ 0.25
SQIR	≤ 0.25
MDDP	≤ 0.25
TTYI	6.16
TTHF	11.8
RIMF	≤ 0.25
THMF	9.68
QVHF	0.315

Variant	enrichment ratio
YTEL	≤ 0.25
TTMF	20.9
TTPA	≤ 0.25
NVDF	≤ 0.25
TTPS	≤ 0.25
QVDF	15.1
TTEL	16.6
PVYQ	≤ 0.25
GLRF	≤ 0.25
VHDP	≤ 0.25
NRQL	≤ 0.25
DQAF	≤ 0.25
KQIG	≤ 0.25
WLRY	≤ 0.25
SHDF	≤ 0.25
GTQF	≤ 0.25
STWN	≤ 0.25
THDF	11.6
TTQF	22.7
TTWN	15.1
YTWN	≤ 0.25
YTAF	≤ 0.25
YTQF	≤ 0.25
NHDF	≤ 0.25
LTAF	≤ 0.25
TTAF	14

Variant	enrichment ratio
RKCR	≤ 0.25
QNKW	≤ 0.25
YVTW	≤ 0.25
DWIG	≤ 0.25
ERDP	≤ 0.25
VGHC	≤ 0.25
NFWG	≤ 0.25
KTWY	≤ 0.25
TTWI	9.7
STGL	9.48
TTYN	12.5
TTWS	11.9
YTSA	≤ 0.25
TTSA	11.5
YTWS	≤ 0.25
KQSA	≤ 0.25
TTGL	12.3
KSYN	≤ 0.25
WIYN	≤ 0.25
YTGL	≤ 0.25
IEKA	≤ 0.25
RHPA	≤ 0.25
PCEP	≤ 0.25
MEYV	5.49
WFPG	≤ 0.25
